Pol beta inh – inhibitors of human DNA polymerase beta; P06746; Pol beta primer extension/strand displacement, fluorescence kinetic; Potency, µM (top dose mostly 114 µM), without a hit: top-dose activity change, negative = inhibition, actives largely listed as inhibitors; 340,000 tested, 1.3% active; also: potency is read from the fitted curve at half-maximal effect; % is scaled to controls: 0 for no effect and ±100 for the full control effect
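Homogeneous kinetic assay of primer extension and strand displacement by 10 nM Pol beta, preincubated 15 min at room temperature with compound before 50 nM substrate (final) was added. Read at 0 and 10 min; four-parameter Hill fit.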
Pol kappa inh – DNA polymerase kappa (human) inhibition | Q9UBT6 | purified Pol kappa, fluorescent DNA synthesis assay, 10 min | Potency, µM (series often up to 107 µM), for inactives: top-dose activity, negative = inhibition, hits mostly inhibitors | 400,000 tested, 0.53% active; also: potency is read from the fitted curve at half-maximal effect; % is scaled to controls: 0 for no effect and ±100 for the full control effect
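10 nM Pol kappa preincubated 15 min at room temperature with compounds, then reaction started with substrate at 50 nM final. Fluorescence read kinetically at 0 and 10 min; buffer-only wells served as negative control.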
Pol iota inh – inhibitors of human DNA polymerase iota; Q9UNA4; Pol iota fluorescent replication assay, 10 min; Potency, µM (doses to about 115 µM), inactives show at the top dose activity, negative = inhibition, hits mostly inhibitors; 390,000 tested, 1% active; AID 588590; also: potency is read from the fitted curve at half-maximal effect
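Fluorescent replication assay read twice, at 0 min and 10 min after adding 50 nM (final) substrate. Enzyme (10 nM) and compounds were first incubated 15 min at room temperature; enzyme-free buffer wells were negative controls.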
PI5P4Ka inh – blocks human PI5P4K alpha kinase activity; PI5P4Kalpha enzyme, ADP-Glo luminescence, 60 min; hits give low values; 330,000 tested, 1.2% active; P48426; max response, %; active = max response of -50% or lower; inconclusive = between -30% and -50%; inactive = -30% or higher; also: value at the top dose of about 77 µM; % is scaled to controls: 0 for no effect and ±100 for the full control effect
Target sequence (P48426 whole entry, looked up): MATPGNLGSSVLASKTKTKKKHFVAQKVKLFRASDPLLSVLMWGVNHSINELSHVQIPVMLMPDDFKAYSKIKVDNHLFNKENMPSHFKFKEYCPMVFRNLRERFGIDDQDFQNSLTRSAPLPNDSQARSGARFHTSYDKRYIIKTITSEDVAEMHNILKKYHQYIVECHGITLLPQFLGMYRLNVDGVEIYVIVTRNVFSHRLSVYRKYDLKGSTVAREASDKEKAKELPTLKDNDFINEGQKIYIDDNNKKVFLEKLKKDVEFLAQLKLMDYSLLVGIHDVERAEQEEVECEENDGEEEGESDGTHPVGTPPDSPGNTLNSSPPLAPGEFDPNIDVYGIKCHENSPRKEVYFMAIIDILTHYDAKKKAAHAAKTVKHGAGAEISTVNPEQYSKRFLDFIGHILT
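Reactions run in 0.038 M HEPES pH 7.4, 0.28 mM EGTA, 0.1% CHAPS and 5% DMSO, with PI5P4Kalpha, substrate, compound and 5 microM ATP final, one hour at room temperature. Readout is ADP-Glo luminescence.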
POLH inh – DNA polymerase eta (human) inhibition; Q9Y253; recombinant Pol eta, fluorescent DNA replication assay; 390,000 tested, 1.2% active; Potency, µM (series often up to 114 µM), for the others: top-dose activity change, negative = inhibition, hits mostly inhibitors; also: potency is read from the fitted curve at half-maximal effect; % is scaled to controls: 0 for no effect and ±100 for the full control effect
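Pol eta at 10 nM preincubated with compounds 15 min at room temperature; reaction started with fluorescent substrate (50 nM final) and read kinetically at 0 and 10 min.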
WRN helicase inh – WRN helicase (human) inhibition; WRN helicase unwinding, fluorescent forked duplex, kinetic; Potency, µM (doses to about 114 µM), for inactives: at the highest dose activity change, negative = inhibition, actives largely listed as inhibitors; 360,000 tested, 0.46% active; AID 651768; also: potency is read from the fitted curve at half-maximal effect; % is scaled to controls: 0 for no effect and ±100 for the full control effect; nearly all actives have a fitted effect of over 55% in size
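Primary qHTS, 1536-well format. 20 nM WRN + compound, 15 min RT; start with 100 nM forked fluorophore/quencher duplex, 2 mM ATP (final); kinetic read ex 525/em 598 nm.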
An asterisk follows results filed as active; ? = inconclusive; · = no result shown; ! = repeats disagree; [ ] = remark or other dose. This is a sample that favours compounds with a hit; in the whole collection about 2.8% have one here. Unless noted, calls follow the shape of the dose curve; as a rule, active = well fitted curve in the direction sought with a large enough effect; inconclusive = small, poorly fitted or top-dose-only effect, or another doubt; inactive = no such curve, though single readings can be large; an effect the other way counts as inactive or inconclusive.

SMILES	Pol beta inh	Pol kappa inh	Pol iota inh	PI5P4Ka inh	POLH inh	WRN helicase inh
CC(C)C[C@@H](CNCC(=O)[C@H](Cc1c[nH]c2ccccc12)NC(=O)c1[nH]cnc1C(=O)N[C@H](CN)CC(C)C)NC(=O)c1nc[nH]c1C(=O)N[C@@H](CC(=O)O)C(=O)O	·	?	?	?	50µM*	-11%
CC1(OC(=O)CCc2ccccc2)C(=O)C=C2C=C(c3ccsc3)OC=C2C1=O (stereo unspecified)	45µM*	·	·	·	·	·
COc1cccc(C(=O)NN2CC(O)=C(c3nc(C)cs3)C2=N)c1	0%	-2%	10%	0	?	-6%
CCS(=O)(=O)c1nn2c(N)c(/C=C3/C=CC(=O)C(OC)=C3)c(=O)nc2s1	6%	-26%	-9%	-84*	?	-25%
CN1CCC[C@@H](CC2c3ccccc3Sc3ccccc32)C1	·	3%[19.4 µM]	·	·	·	·
Cc1cc2c(=O)c(C(=O)c3ccncc3)cn(CC(=O)Nc3cccc(C)c3C)c2cc1C	40µM*	2%[60.1 µM]	?	·	-24%	·
O=C(/C=C/c1ccc(Br)o1)Nc1nccs1	?	?	20µM*	?	?	-6%
CCOC(=O)c1sc2nc(-c3ccco3)c3c(c2c1N)CC(C)(C)OC3	40µM*	-15%	-10%	?	?	?
COc1ccc2c(c1)Cc1sc(NC(=O)c3ccccc3)nc1-2	7%	-11%	16µM*	?	16%	4%
COc1cccc(NC(=O)CSc2nnc(-c3ccco3)c(-c3ccco3)n2)c1	?	50µM*	?	-63*	20µM*	45µM*
CCc1nnc(NC(=O)CC(=O)Nc2ccccc2C(=O)O)s1	-6%	-10%	-9%	·	-9%	-12%
O=C1C=C(Nc2ccccc2)c2ccccc2C1=O	-2%	2%	22µM*	0	?	3%[11.6 µM]
O=C(CN1C=NS(=O)(=O)c2ccccc21)Nc1ccc(Br)cc1	-24%	2%[60.1 µM]	35%	·	-14%	·
CCc1nnc(N/N=C\c2ccc(OC(C)=O)c(OC)c2)n1N	-3%	-31%	2µM*	-2	1%	-5%[11.6 µM]
O=C(COC(=O)Cc1ccc(S(=O)(=O)N2CCOCC2)s1)NCc1ccccc1	0%	-21%	17%	-21	?	-4%
Nc1ncnc2c1nc(SCCO)n2Cc1ccccc1	5%	-1%	94%	-3	5%	-6%
CCN1/C(=C/C=C/c2oc3ccc4ccccc4c3[n+]2CC)Oc2ccc3ccccc3c21	6.3µM*	45µM*	79µM*	-74*	32µM*	?
COc1ccc(N(C)C(=O)Nc2ccc3nsnc3c2)cc1	?	5%	84%	0	-6%	-6%
CS(=O)(=O)c1ccc2nc(NC(=O)Nc3cccc(Cl)c3)sc2c1	50µM*	-4%	?	·	-9%	-25%
C#CCn1c(=NC(=O)CN2C(=O)CCC2=O)sc2cccc(OC)c21	14%	8%	0%	1	-9%	4%
O=C(Nc1ccccc1-c1ccccc1)C1CCCCC1	29%	-9%	89µM*	3	-10%	-3%
O=C(Oc1ccc(Cl)c2cccnc12)C12CC3CC(CC(C3)C1)C2	-2%	-5%	-16%	1	-19%	-11%[57.1 µM]
O=C(Nc1ccc2oc(-c3ccccc3F)nc2c1)c1ccccc1Cl	7%	-25%	16%	·	-15%	·
O=C(NCCC1=CCCCC1)c1coc(=O)c(Br)c1	1%	5%	?	2	-14%	5%
CCOC(=O)c1nnn(-c2nc(N(C)C)nc(N(C)C)n2)c1C	9%	8%	85%	-4	-7%	9%

Source: PubChem BioAssay
